Molecules are shown by their SMILES.

This test addresses AMP-activated protein kinase, AMPK (Homo sapiens) (UniProt P54646+O43741+P54619+Q9UGJ0+Q9Y478+Q13131+Q9UGI9). The test can be described thus: AMP-dependent Kinase enzyme assay. An in vitro enzyme assay that detects ADP turnover that is directly proportional to AMPK activity. This uses naive AMPK that is activated during the assay with MK-8722. It counts as functional. Details: scale not given: direction of the effect not stated beside the values. Conditions: 30 µM.
On to `Cc1nnc(CN(C)CC(=O)NC(C)(C)c2ccc(F)cc2)n1C`, for which the Percent Effect was 6.43%.
Then `CCOc1ccccc1CN(C)C(C)c1nc(-c2cccnc2)no1` (stereo not given), with 1.83%.
Consider `Cc1cc(C)c(C#N)c(N2CCC3(CCCN(CCO)C3=O)C2)n1` (stereo not given), for which the Percent Effect was found to be 8.35%.
Then `NC(=O)NC(CC(=O)N1CCc2sccc2C1)c1cccc(Br)c1` (stereo not given), with 13.9%; and `Cc1cc(C2CCCN(CC(=O)N3CCc4ccccc43)C2)n[nH]1` (stereo not given), with -5.04%.
Consider `N#CCc1ccc(NC(=O)N[C@H](CO)Cc2ccc(O)cc2)cc1`, for which the Percent Effect is 9.92%.
For the molecule `CN1CCN(c2ccc(F)cc2NC(=O)NCCn2ccnc2)CC1`, the Percent Effect was 12.1%.
On to `CCC(C(=O)NCc1nc(C)cc(C(F)(F)F)n1)n1cccn1` (stereo not given), for which the Percent Effect amounted to 4.67%.
As for `Cc1nc(N)c2ccc(C3CCCN3)nc2n1` (stereo not given), the Percent Effect was 10.9%.
Then `COCCN1CCCC(c2nccnc2-c2cccc(Cl)c2)C1` (stereo not given), with -11.9%.
Consider `CC(Cc1cccc(F)c1)C(=O)NS(=O)(=O)c1cnn(C)c1` (stereo not given), for which the Percent Effect is -5.21%.
The same measure for `CCC(=O)N(c1ccc(C(=O)OC)cc1C)C(C)C`: -4.13%; for `Cc1ccc2c(C(=O)N(C)C)cc(-c3cnn(CCO)c3)nc2c1C`: 7.33%; for `CC(=O)N[C@H]1CCO[C@@H](c2cccc(NC(=O)c3cccc(F)c3)c2)C1`: 6.73%.
The same measure for `Nc1nc2c(c(NCc3nccs3)n1)CCN(CC1CCCC1)CC2`: 1.23%; for `COc1cc(C(=O)O)ccc1OCC(=O)NCCc1ccccc1`: 2.55%.
Turning to `O=C(C1CCCN(c2nc3ccccc3cc2CO)C1)N1CCCC1` (stereo not given), the Percent Effect came out at 9.42%.
Then `CC(C)(C)c1cc(CNC(=O)c2cc(COc3ccccc3)[nH]n2)[nH]n1`, with 17.9%; and `COc1ccccc1CN(Cc1nc(CC(C)C)no1)C1CC1`, with 14.9%.
Then `CCC1COCCN1C(=O)NCc1nccn1CCc1ccccc1` (stereo not given), with -3.33%.
Then `O=C(c1ccnc(CC2COc3ccccc3C2)c1)N1CCCC1` (stereo not given), with 7.97%.
As to `Cc1c(C(=O)N2CCC(C(=O)c3nc4ccccc4s3)CC2)cnn1C`, the Percent Effect is 9.2%.
With `CCC(=O)NC(C)c1ccccc1C` (stereo not given), the Percent Effect came to 14.9%.
As to `CC(C)c1cc(C(=O)NCCc2nc(-c3cccnc3)n[nH]2)[nH]n1`, the Percent Effect was determined as 57.4%.
As to `CC(=O)NCCNC(=O)NCc1ccc(-n2ccc(C(F)(F)F)n2)cc1`, the Percent Effect is -0.713%.
Consider `CCc1cc(=O)[nH]c(-c2ccc(NC(CO)CC(C)C)nc2)n1` (stereo not given), for which the Percent Effect worked out at 4.58%.
In the case of `COc1ccc2c(c1)OCC(C(=O)NCc1ncc3c(n1)CCC3)C2` (stereo not given), the Percent Effect was -0.599%.
The same measure for `CCOc1ccccc1C(C(=O)O)N(C)Cc1cc(C)[nH]n1` (stereo not given): 5.49%; for `FC(F)(F)c1csc(N2CCN(Cc3ccccn3)CC2)n1`: 7.24%.
For the molecule `CC(C)(C)c1ncc2c(n1)CN(c1cc(NCCO)nc(N)n1)C2`, the Percent Effect was -194%.
Turning to `COCCN1CCN(Cc2cnc(C3(C)CCCCO3)nc2)CC1` (stereo not given), the Percent Effect came out at 11.3%.
Turning to `CC(C)(C)NC(=O)C1CCCCN1Cc1nccn1CC(F)(F)F` (stereo not given), the Percent Effect is -2.34%.
Consider `Cc1ccccc1S(=O)(=O)N[C@@H]1CC[C@@H](N2CCNC(=O)C2)[C@@H]1O`, for which the Percent Effect was determined as 5.3%.
Regarding `COC(=O)C1(NCC(=O)Nc2cc(C)ccc2OC)CCCCC1`, the Percent Effect is -3.05%.
The same measure for `Nc1nccnc1C(=O)NC1CCN(Cc2ccccc2)C1` (stereo not given): 7.89%; for `CSc1ccc(C)c(C(=O)Nc2c(C(N)=O)n[nH]c2C)c1`: 3.27%.
The same measure for `Cc1cc(CN(C)Cc2csc(-c3cccs3)n2)n[nH]1`: 6.79%; for `Cc1nc(C(NC(=O)CN(C)C(C)C)c2ccccc2F)no1` (stereo not given): -4.35%; for `CN(CC(=O)NCCc1ccccn1)C(=O)c1cccs1`: 4.43%.
Then `Cn1cc(N2CCN(c3ccc(C#N)cc3F)CC2=O)cn1`, with 0.0438%.

The values are drawn from ChEMBL document CHEMBL3988442, “University of Dundee, Small-Polar-MMV Screening Library” (2021).
